Where “and” joins values, the source holds several entries; their conditions need not be identical. Equal values may be shown once. Out of some 5,500 compounds screened, about 2,000 (36%) were called active. Another 18% or so got no clear call; they are omitted. No stated cut-off is given here; in the data, active means normalized growth mostly below about 0.91 (no sharp cut-off); inconclusive means no clear call, values can overlap the other calls; inactive means mostly above about 0.92. This is one part of the list.
Assay: chemical genetic growth profiling, strain panel (AID 1159580);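 further: tested at 20 µM; growth read once vehicle control cultures reached saturation at 30 °C; 1 = growth at the plate median or of vehicle wells; lower values mean less growth of the strain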
Settings: S. cerevisiae deletion strains, growth OD

Measured: normalized growth

CC(C)NNC(=O)c1ccncc1
inactive: locus YAL013W, strain DEP1, hits give low values 1.01 | locus YAL021C, strain ccr4, hits give low values 1.02 | locus YAL026C, strain drs2, hits give low values 1.03 | locus YAL030W, strain snc1, hits give low values 0.997 | locus YAL040C, strain CLN3, hits give low values 0.985 | locus YBL061C, strain skt5, hits give low values 1.01 | locus YBR009C, strain hhf1, hits give low values 1.01 | locus YBR021W, strain FUR4, hits give low values 1 | locus YBR023C, strain chs3, hits give low values 1.01 | locus YBR171W, strain sec66, hits give low values 1.01 | locus YBR229C, strain ROT2, hits give low values 1 | locus YBR231C, strain swc5, hits give low values 1.03 | locus YBR279W, strain paf1, hits give low values 1.01 | locus YCL011C, strain gbp2, hits give low values 1.02 | locus YCL016C, strain dcc1, hits give low values 1.01 | locus YCL029C, strain bik1, hits give low values 1.02 | locus YCL061C, strain MRC1 (second series), hits give low values 0.986 | locus YCL069W, strain vba3, hits give low values 1.02 | locus YCR088W, strain abp1, hits give low values 1.02 | locus YDL005C, strain med2, hits give low values 1 | locus YDL035C, strain GPR1, hits give low values 1.01 | locus YDL040C, strain nat1, hits give low values 1 | locus YDL074C, strain BRE1, hits give low values 1.02 | locus YDL101C, strain DUN1, hits give low values 1 | locus YDL134C, strain PPH21, hits give low values 1.01 | locus YDL185W, strain tfp1, hits give low values 1.01 | locus YDL192W, strain arf1, hits give low values 1.02 | locus YDR001C, strain nth1, hits give low values 1 | locus YDR069C, strain doa4, hits give low values 1 | locus YDR101C, strain arx1, hits give low values 1.01 | locus YDR137W, strain rgp1, hits give low values 1.01 | locus YDR150W, strain NUM1, hits give low values 0.994 and 0.996 | locus YDR159W, strain sac3, hits give low values 0.978 | locus YDR162C, strain NBP2, hits give low values 1.01 | locus YDR195W, strain ref2 0.961 | locus YDR297W, strain sur2, hits give low values 1 | locus YDR318W, strain mcm21, hits give low values 1.02 | locus YDR334W, strain swr1, hits give low values 1.03 | locus YDR335W, strain msn5, hits give low values 1.01 | locus YDR363W, strain ESC2, hits give low values 1.02 | locus YDR388W, hits give low values 1.01 | locus YDR392W, strain spt3, hits give low values 1.03 | locus YDR502C, strain sam2, hits give low values 1.01 | locus YEL003W, strain gim4, hits give low values 1 | locus YEL037C, strain rad23, hits give low values 1.02 | locus YEL061C, strain CIN8 (second series), hits give low values 1.01 | locus YEL061C, strain CIN8, hits give low values 1 | locus YER002W, strain NOP16, hits give low values 1.01 | locus YER015W, strain faa2, hits give low values 1.02 | locus YER016W, strain bim1, hits give low values 1.01 | locus YER110C, hits give low values 1.02 | locus YER111C, strain swi4, hits give low values 0.999 | locus YER155C, strain BEM2 (second series), hits give low values 1.04 | locus YER155C, strain BEM2, hits give low values 1 | locus YER167W, strain BCK2, hits give low values 1.01 | locus YFR010W, strain ubp6, hits give low values 1.02 | locus YGL078C, strain dbp3, hits give low values 1.02 | locus YGL086W, strain mad1, hits give low values 1.01 | locus YGL167C, strain pmr1, hits give low values 0.996 | locus YGL173C, strain kem1, hits give low values 1.03 | locus YGL227W, strain vid30, hits give low values 0.998 | locus YGL240W, strain doc1, hits give low values 1.01 | locus YGL248W, strain PDE1, hits give low values 0.996 | locus YGL253W, strain hxk2, hits give low values 1.03 | locus YGR078C, strain PAC10, hits give low values 1.01 | locus YGR135W, strain pre9, hits give low values 1.01 | locus YGR229C, strain SMI1, hits give low values 1 and 0.992 | locus YGR252W, strain gcn5, hits give low values 1.05 | locus YHR013C, strain ard1, hits give low values 1.02 | locus YHR027C, strain rpn1, hits give low values 1.01 | locus YHR030C, strain SLT2, hits give low values 1 | locus YHR079C, strain IRE1 (second series), hits give low values 1.02 | locus YHR094C, strain hxt1, hits give low values 1.01 | locus YHR129C, strain ARP1, hits give low values 1 | locus YHR142W, strain chs7, hits give low values 1.03 | locus YHR200W, strain rpn10, hits give low values 1.02 | locus YIL066C, strain RNR3, hits give low values 1.02 | locus YIL073C, strain SPO22, hits give low values 1.04 | locus YIL125W, strain kgd1, hits give low values 1.01 | locus YIR030C, strain dcg1, hits give low values 1.02 | locus YJL092W, strain hpr5, hits give low values 1.01 | locus YJL095W, strain BCK1 (second series), hits give low values 1.02 | locus YJL095W, strain BCK1, hits give low values 1.02 | locus YJL115W, strain asf1, hits give low values 0.988 | locus YJL129C, strain trk1, hits give low values 0.998 | locus YJL134W, strain LCB3, hits give low values 1.01 | locus YJL154C, strain vps35, hits give low values 1.01 | locus YJL164C, strain tpk1, hits give low values 1.01 | locus YJL166W, strain qcr8, hits give low values 1.01 | locus YJL168C, strain set2, hits give low values 1.02 | locus YJL187C, strain SWE1 (second series), hits give low values 1.01 | locus YJL187C, strain SWE1, hits give low values 1.01
